This excerpt belongs to a sample that is enriched for hits.
nsP2pro inh: CHIKV nsP2 protease inhibition, primary qHTS; FRET peptide cleavage, nsP2pro, fluorescence 1 h; 31,000 compounds, 1.1% hits; Q8JUX6; Potency, µM (highest dose often 24.9 µM), most hits filed as inhibitors; note: nearly all actives have a fitted effect of over 60% in size
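Recombinant nsP2pro (150 nM) was preincubated with compound 15 min at room temperature in 10 mM Tris-HCl pH 8.0, 0.01% Tween 20. Peptide 2 FRET substrate (2.5 uM) was then added and fluorescence read after 1 h. Seven-point series, up to 25 uM.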
nsP2 cell sec: cell-based CHIKV nsP2 protease inhibition, secondary; shares compounds with nsP2pro inh; cell-based CHIKV nsP2 protease reporter assay; Potency, µM (highest dose often 51.1 µM), actives largely listed as inhibitors; 450 compounds, 10% hits; note: nearly all actives have a fitted effect of over 70% in size
CHIKV NSP2 FL: selectivity test for CHIKV nsP2 protease inhibitors: full-length NSP2; 410 compounds, 39% hits; Full-length CHIKV NSP2 protease enzymatic counterscreen; shares compounds with nsP2pro inh; Potency, µM (titrated, usually from 50.7 µM), actives largely listed as inhibitors; note: nearly all actives have a fitted effect of over 65% in size
Furin counter: selectivity counter-screen for CHIKV nsP2 protease inhibitors: human furin. shares compounds with nsP2pro inh. Recombinant human furin enzymatic counterscreen, fluorogenic substrate. Potency, µM (doses to about 50.6 µM), most hits filed as inhibitors. 410 compounds, 6% hits. AID 1964102
Target sequence (P09958 whole entry, looked up): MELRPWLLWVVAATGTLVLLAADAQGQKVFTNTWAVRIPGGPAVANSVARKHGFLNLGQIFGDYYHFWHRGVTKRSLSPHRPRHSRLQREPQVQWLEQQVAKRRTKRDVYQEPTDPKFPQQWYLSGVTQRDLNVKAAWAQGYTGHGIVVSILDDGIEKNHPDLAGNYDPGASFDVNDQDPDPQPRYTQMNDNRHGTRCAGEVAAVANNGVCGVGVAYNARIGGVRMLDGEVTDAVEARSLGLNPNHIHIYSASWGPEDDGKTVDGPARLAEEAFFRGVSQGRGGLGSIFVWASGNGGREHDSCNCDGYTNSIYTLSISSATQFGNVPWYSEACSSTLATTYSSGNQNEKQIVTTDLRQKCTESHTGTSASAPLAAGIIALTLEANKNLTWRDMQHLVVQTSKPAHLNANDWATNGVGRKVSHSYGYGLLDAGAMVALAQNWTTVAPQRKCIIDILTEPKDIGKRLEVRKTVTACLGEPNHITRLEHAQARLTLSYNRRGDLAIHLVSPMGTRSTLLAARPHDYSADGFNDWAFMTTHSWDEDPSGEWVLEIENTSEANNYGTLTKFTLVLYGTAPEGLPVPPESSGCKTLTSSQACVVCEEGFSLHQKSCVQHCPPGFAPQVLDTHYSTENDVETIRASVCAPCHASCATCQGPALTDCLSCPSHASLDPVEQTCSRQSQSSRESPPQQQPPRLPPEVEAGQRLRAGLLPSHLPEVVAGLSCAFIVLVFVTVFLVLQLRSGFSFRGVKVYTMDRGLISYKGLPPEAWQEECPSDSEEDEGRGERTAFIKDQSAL
nsP2 NS23 pep: selectivity test for CHIKV nsP2 protease inhibitors: endogenous NS2/3 peptide; 410 compounds, 34% hits; shares compounds with nsP2pro inh; AID 1964103; Potency, µM (doses to about 51 µM), most hits filed as inhibitors; Purified CHIKV nsP2 protease, endogenous NS2/3 peptide cleavage; note: nearly all actives have a fitted effect of over 55% in size
Papain cs: selectivity counter-screen for CHIKV nsP2 protease inhibitors: papain; Potency, µM (highest dose often 51 µM), hits mostly inhibitors; purified papain protease activity, enzymatic inhibition; 410 compounds, 5% hits; shares compounds with nsP2pro inh
nsP2pro confirm: confirmation of CHIKV nsP2 protease inhibitors; shares compounds with nsP2pro inh; CHIKV nsP2 protease enzymatic activity, qHTS; Potency, µM (top dose mostly 25.5 µM), usual class: inhibitors; 410 compounds, 43% hits; note: nearly all actives have a fitted effect of over 75% in size
HCV NS3 counter: inhibits HCV NS3/4A protease in an nsP2pro selectivity counterscreen | shares compounds with nsP2pro inh | HCV NS3/4A protease biochemical counterscreen | 410 compounds, 20% hits | Potency, µM (top dose mostly 50.9 µM), most hits filed as inhibitors | AID 1964106; note: nearly all actives have a fitted effect of over 55% in size
Of the large screens only hits and unclear results are named; the others gave an inactive call (follow-up assays come after a bar, where shown); ! = not confirmed by another sample. Calls come from the whole dose curve.

O=C(O)c1ccc2c(c1)C(=O)N([C@H](Cc1ccc([N+](=O)[O-])cc1)C(=O)O)C2=O	none
CC1COC2=C1C(=O)C(=O)c1c2ccc2c1CCCC2(C)C (configuration not stated)	nsP2pro inh 11µM
CS(=O)(=O)N1CCC(OC2CCN(C(=O)c3cccnc3)CC2)CC1	none
CC(C)C(=O)OCC(=O)[C@@]12OC(C3CCCCC3)O[C@@H]1C[C@H]1[C@@H]3CCC4=CC(=O)C=C[C@]4(C)[C@H]3[C@@H](O)C[C@@]12C (some centres not stated)	none
Cc1cc(C)nc(NC(=S)N2CCN(c3ncnc4sccc34)CC2)c1	none
O=C(Nc1ccc(F)cc1)N[C@H]1[C@H](O)[C@@H](N2CCCC2)[C@@H]2OC[C@H]1O2	none
Cc1c(Cc2ccc3ccccc3n2)c2cc(F)ccc2n1CC(=O)O	nsP2pro inh inconclusive | nsP2 cell sec inactive | CHIKV NSP2 FL inactive | Furin counter inactive | nsP2 NS23 pep inactive | Papain cs inactive | nsP2pro confirm inconclusive | HCV NS3 counter inactive
Cc1c(C(=O)OC2CCCCC2)[nH]c2c1C(=O)CC(c1ccccc1Cl)C2 (configuration not stated)	none
Cc1ccc(-c2cc(C(=O)Nc3ccccc3Cl)c3ccccc3n2)cc1C	none
Cc1cccc(C(=O)N2CCc3cc(-c4nc(NC(=O)Cc5ccc6c(c5)OCO6)sc4C)ccc32)c1	none
O=[S+]([O-])(Nc1ccc(-c2ccccc2)cc1)c1ccc(NCc2ccc(Cl)cc2O)cc1	none
CC(C)c1ccccc1-c1nc2c(c(NCc3ccc(-c4cccnc4)cc3)n1)CNC2	none
COC(=O)c1ccccc1NC(=O)Cn1c(CCC(=O)O)ccc1-c1cccs1	none
Nc1nc2c(s1)C(c1ccccc1Cl)CC(=O)N2 (configuration not stated)	nsP2pro inh 10µM! | nsP2 cell sec inactive | CHIKV NSP2 FL 1.63µM | Furin counter inactive | nsP2 NS23 pep 3.66µM | Papain cs inactive | nsP2pro confirm 4µM | HCV NS3 counter inactive
O=C([C@@H]1C[C@H](F)CN1C(=O)Cc1ccccc1F)N1CCCCC1	none
CCc1ccc(NC(=O)c2[nH]c(C)c(C(C)=O)c2C)cc1S(=O)(=O)Nc1ccc(C#N)cc1	none
O=C1Nc2ccccc2CN(Cc2ccccc2)C12CCNC2 (configuration not stated)	nsP2pro inh inconclusive | nsP2 cell sec inactive
CCN(CC)C(=O)N[C@H]1C[C@@H]2c3cccc4[nH]cc(c34)C[C@H]2N(C)C1	none
CC(C)c1nn2c(=O)cc(COC(=O)c3ccc4c(c3)OCO4)nc2s1	none
NCCC(=O)N1CCC2(CC1)CN(C(=O)c1ccc(Cl)cc1)CCO2	nsP2pro inh 7.9µM | nsP2 cell sec inactive | CHIKV NSP2 FL 12µM | Furin counter inactive | nsP2 NS23 pep 18µM | Papain cs inactive | nsP2pro confirm 9µM | HCV NS3 counter 2.9µM
COc1ccc(CN2CC(Oc3ccccc3C(=O)NCc3ccccc3)C2)c(OC)c1	none
CCCCCCN(CCC(=O)NCCc1ccccc1)C(=O)c1cc(C)oc1C	none
Cc1ccc2nc3sc(C(=O)N4CCN(C5CCN(C)CC5)CC4)cc3cc2c1	none
CN1Cc2ccccc2NC(=O)C12CCNC2 (configuration not stated)	none
N#Cc1nc(-c2cccc3ccccc23)oc1NCc1ccccc1	none
CC(C)(CO)c1cc2cc(NC(=O)C3(c4ccc5c(c4)OC(F)(F)O5)CC3)c(F)cc2n1C[C@@H](O)CO	none
O=C1CCCC2=C1C(c1ccccc1)N=C(Nc1nc3ccccc3o1)N2 (configuration not stated)	none
CC1CCN(c2ncncc2-c2nc(-c3ccccc3)no2)CC1	none
Cc1ccsc1CN(C)c1ncnc2ccc(-c3oc(-c4ccccc4)nc3C)cc12	none
CC1(C)C(/C=C/C=C/C=C/C=C2/N(CCCCS(=O)(=O)O)c3ccc4ccccc4c3C2(C)C)=[N+](CCCCS(=O)(=O)[O-])c2ccc3ccccc3c21	none
CCOC(=O)c1cccc(-n2cnc(/C=C3\NC(=O)N(CC(=O)OC(C)(C)C)C3=O)c2)c1	none
CC(C)N[C@@H]1CCn2c(=O)[nH]c3cccc(c32)[C@H]1O	nsP2pro inh 11µM
CC(=O)O[C@@H]1[C@@H](CO)O[C@@](CO)(O[C@H]2O[C@H](COC(=O)/C=C/c3ccccc3)[C@@H](O)[C@H](O)[C@H]2O)[C@H]1O	none
CCOc1cccc(C(=O)Nc2ccc(S(=O)(=O)N(Cc3ccccc3)c3ccccc3)cc2)c1	none
CCc1ccc(-n2c(CCC(=O)O)ccc2-c2cccs2)cc1	none
CC1CCCC(C)N1C(=S)Nc1cccc(C(F)(F)F)c1 (configuration not stated)	none
C=C1C(=O)OC2/C=C(\CO)CC/C=C(\C=O)C(O)C(OC(=O)C(C)CC)C12 (configuration not stated)	none
N#Cc1ccc(-c2nc(NCc3ccc(-c4ccnc(C(F)(F)F)c4)cc3)c3ccccc3n2)cc1	none
CCCCN(CCCNC(=O)c1ccc(Sc2ccc(Cl)cc2)c(NC(C)=O)c1)c1ccccc1	none
COc1ccc(C(=O)n2nc(-c3ccc(Cl)cc3)nc2NCc2ccco2)cc1	none
O=C(Nc1ccc(S(=O)(=O)Nc2ncccn2)cc1)c1cccc(Cl)c1	none
COc1c(O)cc2c(c1O)[C@H]1O[C@@H](CO)[C@H](O)[C@@H](O)[C@@H]1OC2=O	none
